Compound activity from PubChem BioAssay.
aSyn yeast inh: qHTS of alpha-syn Inhibitors; Yeast expressing alpha-synuclein, growth rescue, BacTiter-Glo, 24 h; Potency, µM (titrated, usually from 46.1 µM), for the others: at the highest dose growth rescue (activation), hits mostly activators; 0.14% of 370,000 active; AID 652106, 2013; note: % of control where 0% means no effect; nearly all actives have a fitted effect of over 65% in size
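Rescue of yeast growth: cells expressing toxic alpha-synuclein, induced in galactose at OD600 0.02, incubated with compound 24 h at 30 C. ATP luminescence quantified growth; inhibitors of toxicity appear as activators.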
Abeta rescue: qHTS for compounds that reverse cellular toxicity of Amyloid beta (A-beta) peptide in yeast: Primary Screen. AID 1347071, 2019. 0.063% of 410,000 active. yeast expressing A-beta42, growth rescue, OD600, 48 h; response scale: 0% DMSO, 100% iron-clioquinol control. Potency, µM (top dose mostly 46.1 µM), most hits filed as activators; note: nearly all actives have a fitted effect of over 55% in size
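Yeast growth medium received pinned compounds, then yeast cells expressing toxic A-beta were added; plates incubated at 30 C for 48 hr. Growth read as absorbance at 600 nm, normalized to DMSO and equimolar FeCl3 plus clioquinol controls.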
TDP-43 yeast inh: qHTS of TDP-43 Inhibitors; TDP-43 expressing yeast growth rescue, BacTiter-Glo, 24 h; Potency, µM (titrated, usually from 46.1 µM), without a hit: at the top dose growth rescue (activation), actives largely listed as activators; 1.8% of 410,000 active; AID 652104, 2013; note: % of control where 0% means no effect; nearly all actives have a fitted effect of over 50% in size
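Luminescence from BacTiter-Glo reports growth of TDP-43-expressing yeast after 24 hr at 30 deg C with compound. Cells were raffinose-pregrown to mid-log, then seeded in galactose medium at OD600=0.02.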
FUS suppressor: qHTS for Suppressors of FUS Proteinopathy: Primary screen using FUS-linked yeast assay; S. cerevisiae FUS-expressing, growth rescue, OD600, 24 h; Potency, µM (titrated, usually from 76.6 µM), actives largely listed as activators; 0.24% of 390,000 active;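 note: plate controls were DMSO vehicle for no effect and reference control for full effect; nearly all actives have a fitted effect of over 55% in size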
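Restored growth of FUS-toxic S. cerevisiae, read as 600 nm absorbance after 24 h at 30C in galactose medium (starting OD 0.005). Controls CP55940 and DMSO.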
PTAP TSG101 blk: qHTS Assay for Iinhibitors of HIV-1 Budding by Blocking the Interaction of PTAP/TSG101; Tumor susceptibility gene 101 protein (Homo sapiens), Q99816; Fluorescence polarization, FITC-PTAP peptide / Tsg101 binding; Potency, µM (series often up to 115 µM), for inactives: at the highest dose activity change, negative = inhibition, actives largely listed as inhibitors; 340,000 tested, under 10 active; active = well fitted inhibition curve with a large enough effect in the main read-out, with a control signal flat, not every such curve was filed as active; inconclusive = small, poorly fitted or top-dose-only effect, or effect the other way, or a change in a side signal; inactive = no such curve, though single readings can be large or run the other way; note: % of control where 0% means no effect
Target sequence (Q99816 whole entry, looked up): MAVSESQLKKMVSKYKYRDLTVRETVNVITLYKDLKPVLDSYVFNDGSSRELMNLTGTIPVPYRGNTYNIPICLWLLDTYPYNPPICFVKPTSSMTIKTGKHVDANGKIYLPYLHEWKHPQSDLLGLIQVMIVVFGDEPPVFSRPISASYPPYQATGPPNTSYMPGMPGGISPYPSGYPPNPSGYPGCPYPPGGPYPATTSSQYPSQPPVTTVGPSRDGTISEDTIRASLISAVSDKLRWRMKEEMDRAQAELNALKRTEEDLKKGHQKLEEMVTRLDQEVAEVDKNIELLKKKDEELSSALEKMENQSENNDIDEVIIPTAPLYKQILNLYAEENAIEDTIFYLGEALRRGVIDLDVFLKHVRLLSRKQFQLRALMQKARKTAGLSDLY
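Tsg101 binding domain (10 uM final) was mixed with compound and a FITC-labeled PTAP peptide (50 nM final) in HEPES pH 7.5 buffer with NaCl, Tween 20, EDTA and TCEP; fluorescence polarization was read after 20 min at r.t.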
* = called active by the depositor; [ ] = remark or other dose. Compounds with a hit are over-represented: about 2.1% of the library has one in this group of screens. Unless noted, calls come from the whole dose curve; as a rule, active = well fitted curve in the direction sought with a large enough effect; inconclusive = small, poorly fitted or top-dose-only effect, or another doubt; inactive = no such curve, though single readings can be large; an effect the other way counts as inactive or inconclusive. Potency is the fitted concentration of half-maximal effect.

Screening CN(C(=O)CCc1nc(-c2ccccc2F)no1)c1ccc(Cl)cc1 returned Abeta rescue inactive, TDP-43 yeast inh 22.4µM* and FUS suppressor inactive.
`CC1=C(C(=O)N(C(C)C)C(C)C)CC(CC(=O)NC2CCCC2)C(=O)N1Cc1ccc(C(C)(C)C)cc1` (configuration not stated) gave aSyn yeast inh -1.6%, Abeta rescue inactive, TDP-43 yeast inh inconclusive and FUS suppressor inconclusive.
`O=C(Nc1ncc2c(n1)-c1ccccc1CC2)c1ccc(F)cc1` gave aSyn yeast inh 5.1%, Abeta rescue inactive, TDP-43 yeast inh 10µM*, FUS suppressor inactive and PTAP TSG101 blk 1.7%.
Screening O=C(Nc1cc2c(cc1C(=O)c1ccccc1Br)OCCO2)c1cccc(Cl)c1 returned Abeta rescue inactive, TDP-43 yeast inh 20.2% and FUS suppressor inactive.
`CNC(=O)C1CCC(Cn2c(=O)c3sccc3n(CC(=O)N3CCCC(C)C3)c2=O)CC1` (configuration not stated) gave Abeta rescue inactive, TDP-43 yeast inh 10.7% and FUS suppressor inactive.
Screening COc1ccc(-n2ccnc(NCc3ccccc3OC)c2=O)cc1 returned Abeta rescue inactive, TDP-43 yeast inh inconclusive and FUS suppressor inactive.
Screening CCN1C(=O)CSC1=Nc1ccc(Cl)c(Cl)c1 returned aSyn yeast inh -17.0%, Abeta rescue inactive, TDP-43 yeast inh 12.6µM*, FUS suppressor inactive and PTAP TSG101 blk -0.3%.
Screening CO[C@H]([C@H](C)/C=C/N(C)C=O)[C@@H](C)C(=O)CC[C@H](C)[C@H](O)[C@H](C)[C@H]1OC(=O)/C=C/C(C)=C/C[C@H](O)C[C@@H]2C=CC[C@@H](C[C@H](OC)[C@@H](C)[C@@H](OC)C[C@@H](OC)[C@@H]1C)O2 returned FUS suppressor 14.1µM*.
Screening Cc1cccc(C(=O)O/N=C(\N)c2ccccn2)c1 returned aSyn yeast inh -23.6%, Abeta rescue inactive, TDP-43 yeast inh 12.6µM*, FUS suppressor inactive and PTAP TSG101 blk -2.2%.
CCNC(=O)c1nn(-c2ccccc2C)nc1CO was read as Abeta rescue inactive, TDP-43 yeast inh 11.4% and FUS suppressor inactive.
`Cc1ccc(C2=NC(C)(C)N=C2SCC(=O)Nc2ccc(Cl)cc2)cc1` gave aSyn yeast inh -9.2%, Abeta rescue inactive, TDP-43 yeast inh 35.5µM*, FUS suppressor inactive and PTAP TSG101 blk 0.7%.
For CCC(CC)COC(=O)C(C#N)c1nc2ccccc2nc1N1CCOCC1 (configuration not stated) the results were aSyn yeast inh 6.2%, Abeta rescue inactive, TDP-43 yeast inh 20µM*, FUS suppressor inactive and PTAP TSG101 blk -3.8%.
Screening O=C(c1cnn(-c2ccc(F)cc2)c1-n1cccc1)N1CCN(c2cccc(Cl)c2)CC1 returned aSyn yeast inh 2.3%, Abeta rescue inactive, TDP-43 yeast inh 12.6µM* and FUS suppressor inactive.
`O=C(N/C=N/O)C1=NOC(CNc2ncc(C(F)(F)F)cc2Cl)C1` (configuration not stated) gave aSyn yeast inh 2.0%, Abeta rescue inactive, TDP-43 yeast inh 15.8µM*, FUS suppressor inactive and PTAP TSG101 blk -9.3%.
`C(=N/Nc1nc(-c2ccccc2)cc(-c2ccccc2)n1)/c1cccnc1` gave aSyn yeast inh 8.4%, Abeta rescue inactive, TDP-43 yeast inh 14.1µM* and PTAP TSG101 blk -0.8%.
For CCC(C)(C)n1nnnc1C(c1cc2cccc(C)c2[nH]c1=O)N1CCCC1 (configuration not stated) the results were aSyn yeast inh 3.9%, Abeta rescue inactive, TDP-43 yeast inh -12.6%, FUS suppressor 31.6µM* and PTAP TSG101 blk -6.2%.
COC(=O)c1sccc1-c1ccc(C(=O)Nc2ccccc2)o1 was read as aSyn yeast inh 9.9%, Abeta rescue inactive, TDP-43 yeast inh 12.6µM*, FUS suppressor inactive and PTAP TSG101 blk -3.5%.
Screening COc1ccc2cc(C(=O)N/N=C/c3sc4ccccc4c3O)ccc2c1 returned aSyn yeast inh 10µM*, Abeta rescue inactive, TDP-43 yeast inh -10.8% and PTAP TSG101 blk inconclusive.
CC(=NNC(=S)N1CC2CCC(CC2)C1)c1ccccn1 was read as aSyn yeast inh 22.0%, Abeta rescue inactive, TDP-43 yeast inh 22.4µM* and FUS suppressor inactive.
`COc1ccc(OC)c(C2=CC(=O)C[C@H](c3ccc(F)cc3)C2)c1` gave aSyn yeast inh 14.8%, Abeta rescue inactive, TDP-43 yeast inh inconclusive and FUS suppressor inactive.
For O=C(OCc1ccccc1Cl)c1cccnc1Cl the results were aSyn yeast inh 0.4%, Abeta rescue inactive, TDP-43 yeast inh 13.4%, FUS suppressor inactive and PTAP TSG101 blk -4.0%.
`COc1ccc(Cn2c(C(=O)O)c(CNCCc3ccccc3Cl)c3ccc(C)cc32)cc1` gave Abeta rescue inactive, TDP-43 yeast inh inconclusive and FUS suppressor 14.1µM*.
For CCOc1ccc(Nc2c3c(nc4nncn24)CCC3)cc1 the results were Abeta rescue inactive, TDP-43 yeast inh 35.5µM* and FUS suppressor inactive.
For COc1ccc(Nc2ncnc3c2nc2n3CCCC2)cc1Cl the results were Abeta rescue inactive, TDP-43 yeast inh 12.6µM* and FUS suppressor inactive.
`Cn1c(O)c(N=NC(=O)c2ccccc2O)c2ccccc21` gave aSyn yeast inh 3.9%, Abeta rescue inactive, TDP-43 yeast inh 15.8µM*, FUS suppressor inactive and PTAP TSG101 blk -2.5%.
Screening Cc1ccc(S(=O)(=O)c2nnn3c2nc(N2CCC(C(N)=O)CC2)c2cc(Cl)ccc23)cc1C returned Abeta rescue inactive, TDP-43 yeast inh 10.3% and FUS suppressor 25.1µM*.
Cn1nc(C(=O)N2CCN(c3ccccc3F)CC2)c2c1-c1ccccc1SC2 was read as Abeta rescue inactive, TDP-43 yeast inh 17.8µM* and FUS suppressor inactive.
`CCOC(=O)[C@]12CCCC=C1N(Cc1ccc(Cl)cc1Cl)C(=O)[C@H](CC(=O)N1CCN(C(=O)c3ccco3)CC1)C2` gave aSyn yeast inh 28.5%, Abeta rescue inactive, TDP-43 yeast inh 15.8µM* and FUS suppressor 17.8µM*.
COc1ccc(/C=N/NC(=O)c2ccn[nH]2)cc1CSc1ccccn1 was read as aSyn yeast inh 0.9%, TDP-43 yeast inh 11.1%, FUS suppressor inactive and PTAP TSG101 blk -5.4%.
